Bioassay records: PubChem, National Center for Advancing Translational Sciences (NCATS)
Hits are enriched below; roughly 8.8% of the tested compounds scored in any of these assays.
HT1080NT lethal = kills 2HG-producing HT-1080-NT fibrosarcoma cells | HT-1080-NT fibrosarcoma viability, CellTiter-Glo ATP luminescence, 48 h | Potency, µM (titrated, usually from 46.1 µM), for the others: top-dose activity, negative = less viability, actives largely listed as cytotoxic | actives 1.6% (n = 360,000) | AID 686970;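 also: NT is the 2HG producing partner of a matched IDH1 knockdown line; potency is read from the fitted curve at half-maximal effect; 0% = DMSO-treated cells and -100% = media-only wells without cells; nearly all actives have a fitted effect of over 55% in size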
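Fibrosarcoma NT cells, 750 per well in 5% FBS RPMI, were exposed to compound for 48 hours. Viability: CellTiter-Glo luminescence.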
KB-3-1 cytotox = kills parental KB-3-1 adenocarcinoma cells | actives 1.4% (n = 400,000) | KB-3-1 viability, CellTiter-Glo ATP luminescence, 72 h | Potency, µM (series often up to 46.1 µM), actives largely listed as cytotoxic; also: potency is read from the fitted curve at half-maximal effect; nearly all actives have a fitted effect of over 60% in size
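Viability of parental KB-3-1 cells, measured by CellTiter-Glo luminescence, followed a 72 h incubation at 37 °C with pinned compounds in phenol-red-free DMEM containing 10% FBS.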
IL1B secr inh = inflammasome signaling inhibition, IL-1 beta readout; THP-1 LPS/ATP IL-1B secretion, AlphaLISA, 16 h; hits give low values; activity change, % at 57.5 µM; actives 4.7% (n = 360,000); in the data active = activity change below about -50%; inconclusive = mostly about -30% to -49%
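Secreted IL-1B measured by AlphaLISA bead assay after 16 h compound exposure of THP-1 cells; compounds (final up to 57.5 uM) added 1 h before LPS (250 ng/mL) and ATP (1.25 mM) stimulation; lower signal means less secretion.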
KB-V1 cytotox = kills drug-selected multidrug resistant KB-V1 cells; KB-V1 MDR cells viability, CellTiter-Glo, 72 h; actives 3.4% (n = 400,000); AID 1347076; Potency, µM (top dose mostly 46.1 µM), most hits filed as cytotoxic; also: potency is read from the fitted curve at half-maximal effect; nearly all actives have a fitted effect of over 60% in size
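Drug-selected KB-V1 cells, grown in DMEM lacking phenol red with 10% FBS, receive compound titrations; after three days at 37 degrees C, surviving cell ATP is quantified by CellTiter-Glo luminescence and responses normalized and curve-fitted.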
HT1080 IDH1KD tx = HT-1080 IDH1 knockdown cell toxicity (counter line). HT-1080 IDH1 knockdown viability, ATP luminescence, 48 h. AID 686971. Potency, µM (doses to about 46.1 µM), without a hit: at the highest dose activity, negative = toxicity, most hits filed as cytotoxic. actives 2% (n = 360,000);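 also: potency is read from the fitted curve at half-maximal effect; 0% = DMSO wells and -100% = cell-free medium wells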
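% activity derives from luminescence (CellTiter-Glo), normalised to DMSO and no-cell wells. HT-1080-IDH1KD cells, 750/well, had 48 h compound exposure at 37 °C.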
Starred values were filed as active, the others as inactive; i = inactive; ? = inconclusive; . = no result given; ! = not confirmed by another sample; [ ] = dose if it differs, or a comment. Unless noted, calls follow the shape of the dose curve; as a rule, active = well fitted curve in the direction sought with a large enough effect; inconclusive = small, poorly fitted or top-dose-only effect, or another doubt; inactive = no such curve, though single readings can be large; an effect the other way counts as inactive or inconclusive. Unless noted, % is scaled to controls: 0 for no effect and ±100 for the full control effect.

SMILES	HT1080NT lethal	KB-3-1 cytotox	IL1B secr inh	KB-V1 cytotox	HT1080 IDH1KD tx
CC(C)C[C@H](CO)N(Cc1ccccc1)S(=O)(=O)N(Cc1ccccc1)[C@@H](CO)CC(C)C	?	?	-87*	21µM*!	?
COc1cccc(/C=N/n2c(CO)nc3ccccc32)c1OC	10%	i	-22	?	7%
C=Cc1ccc(Cn2c(C)c(C(=O)NCc3ccc4c(c3)OCCO4)sc2=O)cc1	-8%	?	-5	9.2µM*	-14%
CCc1cccc(NS(=O)(=O)c2ccc3c(c2)oc(=O)n3C)c1	-9%	?	0	4.6µM*	-6%
O=C(/C=C/c1ccccc1)CCN1CCOCC1	?	?	-84*	?	18µM*
O=C(CSc1nn(-c2ccc(Cl)cc2)c(=S)s1)N1CCN(C(=O)c2ccco2)CC1	-23%	i	-1	?	-4%
CCOC(=O)Cc1ccc(NC(=O)c2ccc(C(C)(C)C)cc2)cc1	-29%	?	-56*	?	?
O=[N+]([O-])c1ccc(/C=N/NS(=O)(=O)c2ccc(Cl)cc2)o1	-1%	i	-3	?	-1%
FC(F)Oc1ccc(NC(=S)NCc2ccccc2)cc1	-9%	?	-4	?	-13%
CCc1ccc(-n2nc(C)c3c(C)cc(=O)n(CC(=O)Nc4ccccc4C(=O)OC)c32)cc1	.	i	.	i	.
Cc1cccc(NC(=O)C2CCN(S(=O)(=O)c3cccs3)CC2)n1	-15%	i	-9	23µM*	-5%
CCOC(=O)N1C(=O)[C@](c2ccc(Cl)cc2)(C(C)C)N1C(=O)OCC	-20%	i	-98*	i	-30%
O=C(NC1CCCCC1)c1ccc(-c2ccccc2)cc1	14%	i	-16	i	13%
Cc1ccccc1C(=O)OCCN(C)Cc1ccccc1	9%	i	-13	i	16%
CCN(C(=O)CN(C)S(=O)(=O)c1ccc2c(c1)c(=O)n(C)c(=O)n2C)c1ccc(OC)cc1	.	i	.	i	.
CCN1C(=O)[C@H]2[C@@H](c3ccc(-c4ccc(F)cc4)c(OC)c3)N3CCCC[C@@]3(C(=O)OC)[C@H]2C1=O	-29%	?	-74*	?	-14%
Nn1c(Cc2cccc3ccccc23)nnc1SCc1ccc(Cl)c(Cl)c1	?	i	-72*	i	?
O=C(COC(=O)/C=C/c1ccc([N+](=O)[O-])cc1)Nc1ccc2[nH]c(=O)[nH]c2c1	0%	i	4	i	6%
Cc1nn(-c2nc3ccccc3n2Cc2ccccc2)c2c1C(=O)CC(C)(C)C2	-25%	?	2	21µM*	-4%[9.24 µM]
CC1=C(C(=O)OCCCBr)C(c2ccc3c(c2)OCO3)NC(=O)N1 (stereo unspecified)	-2%	?	-1	i	8%
O=C(NCCO)c1cccc(Nc2nc(-c3ccccc3)c3cc(Cl)ccc3n2)c1	?	i	?	16µM*	?
Cn1c(C(=O)N2CCN(c3ccc([N+](=O)[O-])cc3)CC2)cc2c(=O)[nH]c3ccccc3c21	-19%	i	-54*	i	-9%
COc1cc2c(cc1OC)/C(=C/C(=O)c1cccc([N+](=O)[O-])c1)NCC2	1%	i	-60*	?	-11%
O=C(NCC1CCCO1)c1cccc(S(=O)(=O)N(Cc2ccccc2)c2ccccc2)c1 (stereo unspecified)	-3%	i	3	8.2µM*	-8%
Cc1nc(-c2ccc(C(=O)Nc3cccc(F)c3)cc2)cs1	?	i	-24	i	?
SMILES	HT1080NT lethal	KB-3-1 cytotox	IL1B secr inh	KB-V1 cytotox	HT1080 IDH1KD tx
COCCN1Cc2cc3cc(C)ccc3nc2SC1=Nc1cccc(OC)c1	4%	i	-3	i	-2%
O=C(c1ccc(C(F)(F)F)cc1)N1CCC(=O)N(C(COCc2ccccc2)Cc2ccccc2)CC1 (stereo unspecified)	-3%	i	-55*	i	-20%
COc1cccc(C(=O)NC(C)c2ccc(-c3ccccc3)cc2)c1OC (stereo unspecified)	-10%	i	-64*	i	-29%
COc1ccc(C(=O)NC(=S)Nc2ccc(Cc3ccncc3)cc2)cc1	18µM*	?	-64*	?	21µM*
COc1ccc2c(c1)/C(=C\c1cccc(/C=C3/C(=O)Nc4ccc(OC)cc43)n1)C(=O)N2	2.9µM*	1.8µM*	-107*	i	3.3µM*
COc1ccc(C2CC(C(F)(F)F)n3nc(C(=O)NCc4c(C)nn(C)c4C)c(Cl)c3N2)cc1 (stereo unspecified)	?	?	-11	6.5µM*	-15%
CCn1c(SCC(=O)Nc2ccccc2N2CCOCC2)nnc1-c1ccccc1	17%	i	-4	18µM*	4%
COc1ccc(N2CCN(CC(=O)Nc3sccc3C#N)CC2)cc1	2%	i	-4	16µM*	-1%
COCCN(C(=O)c1ccco1)C(C(=O)NC1CCCC1)c1cccs1 (stereo unspecified)	-14%	i	16	i	2%
COc1ccc(CCN(C)CC(O)COc2c(C)ccc(C)c2C)cc1OC (stereo unspecified)	-22%	i	?	i	-29%
CCn1c(COc2ccc(C)cc2)nnc1SCc1nc2ccccc2[nH]1	-17%	i	-11	2.6µM*	?
CCN(CC)CCN1C(=O)c2cccc3cc(N)cc(c23)C1=O	33µM*	?	-78*	?	33µM*
CC(C)CCCCCCNC(=S)Nc1ccc(S(=O)(=O)N2CCOCC2)cc1	?	?	-82*	8.2µM*	?
CC(NC(=O)CN1C(=O)NC(Cc2ccccc2)(Cc2ccccc2)C1=O)C12CC3CC(CC(C3)C1)C2 (stereo unspecified)	21µM*	?	-10	?	?
NC1=NC(c2ccc(Br)cc2)n2c(nc3ccccc32)N1 (stereo unspecified)	?	i	-81*!	i	-11%
Cc1cccc(N2CCN(C(=O)c3ccc4ncsc4c3)CC2)c1C	2.6µM*	4.6µM*	12	?	5.8µM*
O=C(O)C[C@H]1c2cc(C(F)(F)F)ccc2S(=O)(=O)N1C1CCCCC1	1%	i	-5	?	1%
COCCCNC(=O)CN1C(=O)COc2ccc(S(=O)(=O)N3CCCC3)cc21	.	i	.	i	.
CC(C(=O)c1ccc(-c2ccccc2)cc1)[n+]1ccccc1 (stereo unspecified)	-11%	?	-13	i	?
CCOC(=O)c1c(C)oc2c(F)c(F)c(F)c(F)c2c1=O	?	?	-121*	?	?
CN1CCOC(=O)/C1=N/Nc1cc(Cl)ccc1Cl	?	i	9	i	21µM*
COc1cc2c(cc1OC)C(c1ccc(Br)cc1)NCC2 (stereo unspecified)	-2%	?	-52*	?	-8%
